Compound activity from PubChem.
An excerpt weighted towards active compounds, which were near 2.7% of everything screened.
BRCA1 expr act: activators of BRCA1 expression | Potency, µM (top dose mostly 46.1 µM), inactives show at the top dose activation, most hits filed as activators | actives 1.1% (n = 380,000) | MCF7-BRCA1-FFLuc reporter, luminescence, 48 h; response scale: scaled: vehicle 0%, 10 µM genistein 100%; note: nearly all actives have a fitted effect of over 80% in size
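Reporter cells (MCF7, BRCA1 promoter-firefly luciferase) received library compounds across a concentration series for 48 h. End-point luminescence was measured and concentration-effect curves derived after normalization.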
GLP1R cytotox: cytotoxicity in counter-screen for GLP-1R inverse agonists | HEK293 cAMP-luciferase reporter cells, luminescence, 24 h | Potency, µM (highest dose often 38.3 µM), inactives show at the highest dose activity change, negative = inhibition, hits mostly inhibitors | actives 0.13% (n = 410,000);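 note: loss of luciferase light is scored as toxicity; % is set by controls: 0 for no effect and ±100 for the full control effect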
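MLSMR compounds, 24 hr on cells at 37 deg C/5% CO2; luminescence after luciferase reagent (12 min RT). Inhibition counted as the undesired cytotoxic outcome.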
a7 integrin act: integrin-mediated muscular dystrophy alleviation activation; alpha7betagal myoblasts, beta-gal FDG fluorescence, 48 h; actives 0.064% (n = 350,000); AID 624291; Potency, µM (top dose mostly 38.3 µM), for the others: top-dose activation, usual class: activators;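 note: 100% = response of the positive control SU9516; nearly all actives have a fitted effect of over 60% in size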
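alpha7betagal+/- myoblasts (passage 13, 250/well) treated 48 h at 37C with compounds at 1:260 dilution of DMSO stock. Lysed, then beta-galactosidase activity read as FDG fluorescence (ex 480/em 540) after 30 min, with pre-read for autofluorescence.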
GLP1R inv ag: inverse agonists of human GLP-1 receptor | P43220 | HEK293 GLP-1R CRE-luciferase, luminescence, 24 h; GLP-1R form is constitutively active | Potency, µM (doses to about 38.3 µM), for the others: at the top dose activity change, negative = inhibition, actives largely listed as inhibitors | actives 1.6% (n = 410,000); note: % is set by controls: 0 for no effect and ±100 for the full control effect; nearly all actives have a fitted effect of over 55% in size
Target sequence (P43220 whole entry, looked up): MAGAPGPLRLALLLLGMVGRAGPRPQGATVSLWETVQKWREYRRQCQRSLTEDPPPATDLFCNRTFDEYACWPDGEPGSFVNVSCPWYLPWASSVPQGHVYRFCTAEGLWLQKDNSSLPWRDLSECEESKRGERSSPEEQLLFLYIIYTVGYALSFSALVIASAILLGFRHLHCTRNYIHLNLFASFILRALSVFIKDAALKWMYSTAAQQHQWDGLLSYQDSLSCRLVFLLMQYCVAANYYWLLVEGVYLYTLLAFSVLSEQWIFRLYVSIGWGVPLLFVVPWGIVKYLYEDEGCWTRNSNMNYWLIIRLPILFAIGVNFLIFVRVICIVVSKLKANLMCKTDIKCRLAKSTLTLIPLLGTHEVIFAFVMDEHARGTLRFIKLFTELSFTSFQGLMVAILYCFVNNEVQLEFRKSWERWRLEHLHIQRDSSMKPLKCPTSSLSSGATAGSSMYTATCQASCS
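Inverse agonists were sought by their lowering of basal cAMP reporter luciferase output in HEK293 cells stably carrying constitutively active human GLP-1R, after 24 h compound treatment.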
GLP1R ag: activates the human GLP-1 receptor; Potency, µM (top dose mostly 45.6 µM), for inactives: at the top dose activation, hits mostly activators; HEK293 GLP-1R CRE-luciferase, luminescence, 4-6 h; cells express a hypersensitive GLP-1R form; actives 0.007% (n = 380,000); note: % of control where 0% means no effect
* hit, by the source's call; ? = inconclusive; / = no result shown; [ ] = another dose, or the depositor's remark. Calls come from the whole dose curve; as a rule, active = well fitted curve in the direction sought with a large enough effect; inconclusive = small, poorly fitted or top-dose-only effect, or another doubt; inactive = no such curve, though single readings can be large; an effect the other way counts as inactive or inconclusive. Potency is the fitted concentration of half-maximal effect.

SMILES | BRCA1 expr act | GLP1R cytotox | a7 integrin act | GLP1R inv ag | GLP1R ag
Cc1cc(C)c(Nc2nn3c(=O)c4cc5c(cc4nc3s2)OCO5)c(C)c1 | / | -8% | / | 13% | /
CN(C)c1cccc(F)c1C(=O)NC(=O)Nc1ccc(Cl)cc1 | -71% | ? | -1% | 8.9µM* | -1%
O=C(Nc1ccc(Br)cc1)c1ccco1 | ? | 10% | 2% | 7% | -2%
O=C(CSC1=Nc2ccccc2C2=NC(CCC(=O)NC3CCCCC3)C(=O)N12)Nc1cccc(Cl)c1 (stereo not given) | / | 0% | / | 18% | /
c1ccc(COc2ccc(CN3CCN(c4ccccn4)CC3)cc2)cc1 | 2µM* | -11% | 12% | ? | 0%
Cc1ccc(NCC(=O)c2ccc(C)cc2)cc1 | -1% | 5% | -43% | 5% | -1%
COc1ccc(C(=O)C[n+]2cccc3cc(Cl)ccc32)cc1 | -45% | / | / | / | /
CCC(=O)c1ccc(OCC(O)Cn2nc(C)cc2C)cc1 (stereo not given) | 0% | 0% | -9% | 12% | -2%
Cc1ccc(NC(=O)NC2(C(=O)NCc3ccccc3)CCCCC2)cc1 | -15% | 4% | 4% | -24% | 1%
COCCN=c1scc(-c2ccccc2)n1/N=C/c1c[nH]c2ccccc12 | 59% | -9% | 13% | 4µM* | 14%
Cc1ccc(Nc2ncnc(-n3cccc3)n2)cc1Cl | 6.3µM* | -15% | 6% | -11% | 15%
O=C(c1ccc(S(=O)(=O)Cc2ccccc2Cl)c([N+](=O)[O-])c1)N1CCN(c2ccccn2)CC1 | -70% | -4% | -65% | 10µM* | -1%
CCC(=O)Nc1ccc(C(=O)Nc2cccc(C)n2)cc1 | 2.5µM* | -4% | 6% | 9% | 0%
Cc1ccc(-c2nc3sccn3c2Nc2ccccc2C)cc1 | / | -3% | / | ? | /
CC(C)CNC(=S)N1CCN(C(c2ccccc2)c2ccccc2)CC1 | -60% | -11% | -4% | 2.8µM* | 3%
CCN(CC)C(=S)NC(=O)c1ccc(F)cc1 | -17% | 3.5µM* | -4% | ? | 7%
COc1ccc(-c2nc(NC(=O)c3[nH]c(C)c(C(C)=O)c3C)sc2C)cc1 | -80% | -2% | -52% | 13µM* | 7%
CCc1ccc(CN2CCc3nc(N4CCN(CC)CC4)ncc3C2)cc1 | / | -2% | / | 5µM* | /
C=C(CC1([C@@H](NP(=O)(c2ccccc2)c2ccccc2)[C@H]2C[C@@H]2CCCC)CC1)c1ccccc1 | -18% | 9% | 5% | 2.5µM* | 1%
Cc1csc2nc(COC(=O)c3cccc(NC(=O)c4cccc(Cl)c4)c3)cc(=O)n12 | / | -6% | / | 8% | /
COc1ccc([N+](=O)[O-])cc1NC(=S)NC(NC(=O)Cc1ccc(OC)c(OC)c1)C(Cl)(Cl)Cl (stereo not given) | -62% | ? | -20% | 4.5µM* | -5%
CCOc1ccccc1NC(=O)CSc1nc2ccccc2c2nc(CCn3cncc3C)nn12 | / | -11% | / | ? | /
Cc1ccc(Cn2ccn(Cc3ccc(C)cc3)c(=O)c2=O)cc1 | / | -1% | / | 6% | /
Cc1ccc(S(=O)(=O)N(Cc2nc(-c3cccc(C)c3)no2)C2CCCCC2)cc1 | / | 38% | / | 10µM* | /
O=C(c1cccc(S(=O)(=O)N2CCOCC2)c1)N1CCN(S(=O)(=O)c2cccc([N+](=O)[O-])c2)CC1 | 4% | -15% | -10% | -10% | -8%
SMILES | BRCA1 expr act | GLP1R cytotox | a7 integrin act | GLP1R inv ag | GLP1R ag
Cc1ccc(NC(=O)N2CCN(C)c3ncccc32)cc1C | 2% | -8% | / | 11% | -5%
Cc1cnc2c3c(cc(Cl)c2c1)-c1ccccc1S(=O)(=O)N3 | -2% | / | / | / | /
O=C1CC(/C=C/c2ccncc2)=Nc2ccccc2N1 | -1% | -24% | -36% | 2.5µM* | 4%
CCCCN=C1NN=C(c2ccc3c(c2)OCCO3)CS1 | -11% | -23% | -31% | 8.9µM* | 10%
Cc1ccc(C(=O)C(C(=O)/C=C/c2ccccc2)=C2SCCCS2)cc1 | -93% | ? | -48% | 2µM* | -5%
COc1ccc(Nc2ncc(C(=O)N3CCN(c4ccc(OC)cc4)CC3)c3ccccc23)cc1 | -55% | -7% | / | ? | -3%
Cc1ccc2nc(NC(=O)Cc3cccs3)sc2c1 | 66% | 0% | 0% | -10% | -17%
Fc1ccc(-c2csc3ncnc(N4CCN(c5ccccc5)CC4)c23)cc1 | -52% | 2% | 13% | 13µM* | 13%
CN(CC(=O)Nc1ccc(Cl)cc1)CC(=O)Nc1ccc(C(N)=O)cc1 | -11% | 0% | -19% | 7% | 2%
O=C(CSCc1cccc(F)c1)NCc1ccccc1 | 11µM* | 9% | 0% | -4% | 16%
COC(=O)c1ccc(/C=N/Nc2nc3ccccc3[nH]2)cc1 | 3.2µM* | -9% | 14% | 56% | 18%
CN1CCN(S(=O)(=O)c2ccc(NC(=O)Nc3cccc(Cl)c3)cc2)CC1 | 0% | -30% | -14% | ? | -12%
Nc1ccc(/C=C/c2nc3ccccc3s2)cc1 | 5% | / | / | / | /
COc1ccc(-c2cn(-c3ccc(C)cc3)c(S(=O)(=O)CC(=O)Nc3ccc(F)cc3)n2)cc1 | 41% | -17% | / | ? | -3%
COc1ccc(N2CCN(CCC3Oc4cc([N+](=O)[O-])ccc4NC3=O)CC2)cc1 (stereo not given) | 0% | 0% | 8.9µM* | ? | 4%
O=C(CCS(=O)(=O)c1ccccc1)Nc1ccc2c(c1)OCO2 | 7.9µM* | -5% | -32% | 4% | 4%
O=C(NCCCN1CCOCC1)c1ccc(Sc2ccc(Br)cc2)c([N+](=O)[O-])c1 | -15% | 0% | -8% | -62% | 5%
Cc1ccc(NC(=O)Nc2cccnc2)cc1Cl | 13µM* | -20% | ? | ? | 11%
c1coc(-c2nc(-c3ccncc3)no2)c1 | 3.2µM* | -6% | 28% | 3% | 1%
Cc1cccc(NC(=O)c2sc3nc(N)c(C#N)cc3c2N)c1 | 3.2µM* | 16% | -19% | 39% | 10%
O=C(N[C@H]1/C=C\[C@@H](O)CCCC1)OCc1ccccc1 | 4.5µM* | 0% | -5% | -12% | -3%
CC(=O)Nc1ccc(NC(=O)C(C)Sc2nnc(-c3ccc4c(c3)OCO4)o2)cc1 (stereo not given) | 59% | -19% | 22% | 25% | 13%
